Experimental data: the supplement of paper PMC6555819

Tests used:
Assay in all cases: PBM binding z-score (relative to random genomic background probes); higher = stronger binding; sequences stand for … in GC…GCGATTGACAGCGTAGAATGAAGG
[1] = tested on: FXR:RXRa (NR concentration 270 nM, RXRa partner concentration 90 nM)
Procedure, shortened: (§1)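 Regression normalization was applied to scanned fluorescence from custom Agilent 4×180K protein-binding microarrays. Before scanning, arrays were incubated 1 h with ligand-free nuclear receptor dimers, and binding was detected with antibodies against each partner (one per run). Binding z-scores use the random background probes as reference.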

[2] = tested on: LXRa:RXRa (NR concentration 270 nM, RXRa partner concentration 90 nM)
Procedure, shortened: as §1

[3] = tested on: LXRa homodimer (NR concentration 270 nM)
Procedure, shortened: as §1

[4] = tested on: LXRb:RXRa (NR concentration 270 nM, RXRa partner concentration 90 nM)
Procedure, shortened: as §1

[5] = tested on: LXRb homodimer (NR concentration 270 nM)
Procedure, shortened: as §1

[6] = tested on: PPARa:RXRa (NR concentration 270 nM, RXRa partner concentration 90 nM)
Procedure, shortened: as §1

[7] = tested on: PPARg:RXRa (NR concentration 180 nM, RXRa partner concentration 90 nM)
Procedure, shortened: as §1

[8] = tested on: PPARg:RXRa 270nM:90nM, anti-RXR (NR concentration 270 nM, RXRa partner concentration 90 nM)
Procedure, shortened: as §1

[9] = tested on: PPARg:RXRa 30nM:10nM, anti-RXR (NR concentration 30 nM, RXRa partner concentration 10 nM)
Procedure, shortened: as §1

[10] = tested on: PPARg:RXRa 90nM:30nM, anti-RXR (NR concentration 90 nM, RXRa partner concentration 30 nM)
Procedure, shortened: as §1

[11] = tested on: PPARg:RXRa DBDmut IVT, anti-RXR (DBD mutation: RXRa K156A/R161A, NR concentration 270 nM, RXRa partner concentration 90 nM)
Procedure, shortened: as §1

[12] = tested on: PPARg:RXRa IVT, anti-PPARg (NR concentration 270 nM, RXRa partner concentration 90 nM)
Procedure, shortened: as §1

[13] = tested on: PPARg DBDmut:RXRa IVT, anti-PPARg (DBD mutation: PPARg1 K132A/R137A, NR concentration 270 nM, RXRa partner concentration 90 nM)
Procedure, shortened: as §1

[14] = tested on: PPARg DBDmut IVT, anti-PPARg (DBD mutation: PPARg1 K132A/R137A, NR concentration 270 nM)
Procedure, shortened: as §1

[15] = tested on: PPARg homodimer (NR concentration 180 nM)
Procedure, shortened: as §1

[16] = tested on: PXR:RXRa (NR concentration 270 nM, RXRa partner concentration 90 nM)
Procedure, shortened: as §1

[17] = tested on: PXR homodimer (NR concentration 270 nM)
Procedure, shortened: as §1

[18] = tested on: RARa:RXR (NR concentration 270 nM, RXRa partner concentration 90 nM)
Procedure, shortened: as §1

[19] = tested on: RARa homodimer (NR concentration 270 nM)
Procedure, shortened: as §1

[20] = tested on: RARb:RXRa (NR concentration 270 nM, RXRa partner concentration 90 nM)
Procedure, shortened: as §1

Sequence | PBM binding z-score [1] | PBM binding z-score [2] | PBM binding z-score [3] | PBM binding z-score [4] | PBM binding z-score [5] | PBM binding z-score [6] | PBM binding z-score [7] | PBM binding z-score [8] | PBM binding z-score [9] | PBM binding z-score [10] | PBM binding z-score [11] | PBM binding z-score [12] | PBM binding z-score [13] | PBM binding z-score [14] | PBM binding z-score [15] | PBM binding z-score [16] | PBM binding z-score [17] | PBM binding z-score [18] | PBM binding z-score [19] | PBM binding z-score [20]
CAGCCTAGGTCCGGGCCAGTATAGGAGGAACGTT | -0.987 | -1.11 | -0.834 | -1.41 | -1.47 | -1.78 | -0.191 | -0.878 | -0.996 | -1.2 | -1.2 | -1.1 | -2.15 | -1.84 | -1.61 | -1.01 | -0.992 | -1.12 | -1.43 | -0.671
CCTACTTGGCCATTCAGAGGTCATTGATCATATG | 3.12 | 4.37 | 6.52 | 4.31 | 1.21 | 3.83 | 0.976 | 2.46 | 0.88 | 1.77 | 1.47 | 1.52 | 1.11 | 0.893 | 2.19 | 4.93 | 1.5 | 4.54 | 1.18 | 3.13
GCTTACGGGCCAAAGGTTATAGCATGAATAGAAT | 1.52 | 1.75 | -0.0531 | 2.24 | -0.287 | 4.59 | 8.48 | 7.11 | 6.58 | 7.83 | 1.06 | 3.69 | -0.252 | 0.373 | 0.626 | 2.27 | 0.0168 | 3.13 | 0.0801 | 1.81
TAGCCTAGGTCAGATCTGGCCAGTATACGCTATA | 1.53 | 1.13 | -0.379 | 0.773 | 0.0198 | 1.43 | 0.793 | 0.718 | -0.145 | 0.178 | 0.589 | 1.44 | -0.455 | -0.0508 | -0.0754 | 0.447 | -1.1 | 0.766 | -1.06 | 2.98
AGAATGAGGTTAAGATCAGGGAGACAGAATACAT | 2.07 | 1.66 | 0.293 | 1.69 | -0.0325 | 3.31 | 2.15 | 2.29 | 0.947 | 1.62 | 3.04 | 2.59 | 1.8 | 0.747 | 0.955 | 1.26 | 0.933 | 1.95 | 0.709 | 1.91
TTACCAAGGTGATGGTCGTTGATCCCTCTGTAGA | 0.274 | 0.0639 | -0.222 | 0.219 | -0.598 | 0.442 | -0.08 | 0.334 | 0.217 | 0.0112 | 1.08 | 1.23 | -0.135 | 0.288 | 0.359 | -0.171 | -0.42 | 0.272 | 0.249 | 0.312
GATACAGGGTCAGCTAGAGGCCAGACTATGGAAA | 4.52 | 2.92 | -0.325 | 2.4 | 0.0441 | 4.49 | 4.01 | 3.55 | 1.29 | 2.19 | 1.46 | 2.29 | -0.0728 | 0.0438 | 1.82 | 2.88 | 0.12 | 4.3 | 0.752 | 3.97
TCGAGTACGTTAGTCGGGGCATTCAGCCAACATA | -0.454 | -0.474 | -0.665 | 0.0371 | -1.12 | 0.167 | -0.163 | 0.223 | 0.88 | 0.775 | 0.607 | -0.44 | -0.411 | -0.712 | -0.34 | -0.0967 | -0.478 | -0.134 | -0.667 | 0.019
